Assay results: PubChem BioAssay AID2782 (National Center for Advancing Translational Sciences (NCATS), 2010)
Results filed as inconclusive are left out. Entries that show only a call come without a potency. Calls of active or inactive are those of the source. The call rests on the fitted dose curve; in most records, active means well fitted inhibition curve with a large enough effect in the polarisation, with a control signal flat (not every such curve was filed as active); inconclusive means small, poorly fitted or top-dose-only effect, or effect the other way, or a change in a side signal; inactive means no such curve, though single readings can be large or run the other way; the % refers to the polarisation.

experiment: Confirmation of Inhibitors Targeting the Menin-MLL Interaction in MLL Related Leukemias: Competition With Texas Red Labeled MLL-derived Mutant Peptide; details: fluorescence polarization, Texas Red MLL peptide displacement; series mostly up to 94.6 µM
Source text: qHTS Assay for Inhibitors Targeting the Menin-MLL Interaction in MLL Related Leukemias
NIH Chemical Genomics Center [NCGC]
NIH Molecular Libraries Probe Centers Network [MLPCN]
Assay Submitter (PI): Jolanta Grembecka, Tomasz Cierpicki, University of Virginia
Translocations of the MLL (Mixed Lineage Leukemia) gene are frequently found in human leukemias affecting both children and adults. Fusion of MLL to one of more than 60 genes results in generation of oncogenic proteins upregulating Hox genes, which are vital to blood cell development. Patients harboring fusion of the MLL gene suffer from aggressive leukemias and respond poorly to available therapies. All of the oncogenic fusion proteins have a preserved N-terminal fragment of MLL that has been identified to interact with menin. It has been recently discovered that association with menin is critical to the leukemogenic activity of the MLL fusion oncoproteins. Selective targeting of the menin-MLL interaction could provide an attractive therapeutic approach to develop novel drugs for MLL-related leukemias. Small molecules blocking the menin-MLL interaction should reverse the oncogenic potential of MLL fusion proteins.
We have developed and optimized a fluorescence polarization-based assay for the identification of Menin-MLL inhibitors. The assay was run employing two different MLL-derived peptides. The present assay uses a 12 amino acid peptide labeled with fluorescein at its N-terminus. This peptide consists of the menin high affinity binding motif from MLL and is potently bound by menin. Another peptide with a mutated sequence, labeled with Texas Red, was used in parallel as a less stringent screen for inhibitors.
The present assay was run to confirm the activity of hits from the primary screen using the peptide with a mutated sequence, labeled with Texas Red.
The Menin protein, the MLL-wild type (w.t.) derived peptide (N-terminal 12 amino acids), the MLL-derived peptide labeled with Texas Red and the MLL-w.t. peptide labeled with Fluorescein were kindly supplied by laboratory of Dr. Jolanta Grembecka, University of Virginia. All protein and peptide solutions were stored in single use aliquots at -80C. The Eu3+ Cyrptate-conjugated mouse monoclonal antibody anti-6 Histidine (Eu3+-AB) and the Streptavidin-XL665 conjugate (XL665) were purchased from Cisbio International (Bedford, MA). All antibody and XL665 conjugate solution stocks were stored in single use aliquots at -20C. The Buffer components for all assays were purchased from Sigma-Aldrich (St. Louis, MO) and Invitrogen (Carlsbad, CA).
1. FP reaction buffer: 50 mM Tris-HCl pH 7.5, 50 mM NaCl, 1mM DTT.
Before use, 0.05% BSA is added.
2. Menin protein, MLL-w.t. labeled with fluorescein, MLL-mutant peptide labeled with texas red.
Stored in singe use aliquots at -80C.
3. MLL-w.t. unlabeled peptide as positive control: 10 uM final in FP buffer.
1. Prepare Menin at 200 nM, MLL-w.t.-fluorescein at 25 nM, and MLL-mutant-texas red at 50 nM mixture in FP buffer.
2. Prepare Menin at 200 nM, MLL-w.t.-fluorescein at 25 nM, MLL-mutant-texas red at 50 nM, and 10 uM MLL-w.t. unlabeled mixture in FP buffer.
3. Prepare MLL-w.t.-fluorescein at 25 nM and MLL-mutant-texas red at 50 nM mixture in FP buffer.
3. Dispense 4 ul per well of reagent in step 1 in columns 2, 4 - 48 in a black 1536 well plate, dispense 4 ul per well of reagents from steps 2 and 3 in columns 1 and 3 respectively. Incubate plate at ambient for 15 minutes.
4. Transfer 23 nl per well of compound to plate and incubate at ambient for 1 hr.
5. Read fluorescence polarization for each label using the PerkinElmer Envision.
Envision protocol for fluorescein: FITC FP Dual Enh Mirror, Excitation filter 480, Emission filter (1) P-pol 535, Emission filter (2) S-pol 535
Envision protocol for texas red: FP Dual Enh Mirror, Excitation filter 555, Emission filter (1) P-pol 632, Emission filter (2) S-pol 632
Potency means the concentration at half of the fitted maximal effect.

Row | Compound | Potency
1 | Cc1cc2[nH]c3c(c[n+](C)c4ccccc34)c2cc1C | 56.4 µM (active)
2 | CCc1cc2c(N3CCN(C(=O)c4ccco4)CC3)ncnc2s1 | 35.5 µM (active)
3 | O=C(c1cc(F)c(F)cc1Cl)N1CCN(c2ncccn2)CC1 | inactive
4 | CC(=O)NC1C(=O)N(CCN2CCOCC2)c2ccc(C)cc21 (stereo not given) | 71 µM (active)
5 | CCCCC(=O)NC(=S)Nc1nnn(CCC)n1 | inactive
6 | COc1ccc(N(CC(=O)NC2CC3CCC2C3)S(=O)(=O)c2ccc(C)cc2)cc1OC (stereo not given) | inactive
7 | O=C(C1=C(O)C(=O)N(CCN2CCOCC2)C1c1cccc(Br)c1)c1cccs1 (stereo not given) | inactive
8 | COC(=O)COc1ccc(C(C2C(=O)CC(C)(C)CC2=O)C2C(=O)CC(C)(C)CC2=O)cc1 | inactive
9 | CN1C[C@@H]2C[C@H]1CN2c1cc2c(cc1F)c(=O)c(C(=O)O)cn2C1CC1 | inactive
10 | Cc1cc(N/N=C/c2ccc(O)cc2)c2cccc(C)c2n1 | 71 µM (active)
11 | CN[C@H]1[C@H](O)[C@@H](O[C@@H]2[C@H](O)[C@@H](O[C@H]3OC(CN)=CC[C@H]3N)[C@@H](N)C[C@H]2N)OC[C@@]1(C)O | inactive
12 | CN(C)/C=C(/C(=O)c1ccc(Cl)cc1)S(=O)(=O)c1ccc(Cl)cc1 | inactive
13 | COC(=O)c1cc(CNC(=O)CCCSc2ccccc2)ccc1OC | inactive
14 | CCCCn1c(SCC(=O)NCc2ccc(OC)c(C(=O)O)c2)nc2cc(S(N)(=O)=O)ccc21 | inactive
15 | CN(C)c1ccc(N=Nc2ccc(C(=O)O)cc2)cc1 | 141 µM (active)
16 | O=C(C[N+]12CC[N+](CC(=O)c3ccc(F)cc3)(CC1)CC2)c1ccc(F)cc1 | 35.5 µM (active)
17 | CCCC(c1nnnn1Cc1cccs1)N1CCN(C2CCCC2)CC1 (stereo not given) | 112 µM (active)
18 | Cc1sc2ncnc(NC3CCN(Cc4ccccc4)CC3)c2c1C | 28.2 µM (active)
19 | CCOc1ccc(-c2nn(-c3ccccc3)cc2/C=C2\SC(N)=NC2=O)cc1C | inactive
20 | CCC(C)CCCCC(=O)N[C@@H](CCN)C(=O)N[C@H](C(=O)N[C@@H](CCN)C(=O)N[C@H]1CCNC(=O)C([C@@H](C)O)NC(=O)[C@@H](CCN)NC(=O)[C@H](CCN)NC(=O)[C@H](CC(C)C)NC(=O)[C@@H](CC(C)C)NC(=O)[C@H](CCN)NC1=O)[C@@H](C)O (stereo not given in full) | 7.94 µM (active)

Row | Compound | Potency
21 | COc1cccc(NC(=O)N2CCCc3ccccc32)c1 | inactive
22 | NC(=O)[C@@H]1CCCNc2c(I)cc([N+](=O)[O-])cc2C(=O)N[C@@H](CCCN=C(N)N)C(=O)N[C@@H](CCCN=C(N)N)C(=O)N1 | 141 µM (active)
23 | CCCc1nc2c(=O)[nH]c3ccccc3c2o1 | inactive
24 | COc1ccc(CN2CCN(C(C)C(=O)N(C)Cc3cccc(F)c3)CC2)cc1OC (stereo not given) | inactive
25 | COc1ccc(/C=C(\C#N)C(=O)NCc2ccccc2)cc1 | inactive
26 | COc1ccc(-c2csc(NC(=S)NC(=O)/C=C/c3ccc(C(C)C)cc3)n2)cc1OC | 17.8 µM (active)
27 | O=C(CCN1CCN(c2ccc([N+](=O)[O-])cc2)CC1)c1ccc(Cl)cc1 | inactive
28 | CN(C)CCc1c[nH]c2ccc(CC3COC(=O)N3)cc12 (stereo not given) | inactive
29 | N#CC1=C(N)OC2=C(C(=O)CC(c3ccco3)C2)C1c1ccc(OCc2c(F)cccc2Cl)cc1 (stereo not given) | inactive
30 | COc1cc(NC(=O)c2cccnc2)c(OC)cc1NC(=O)c1ccc(Br)cc1 | inactive
31 | C/C(=N\NC(=O)c1nnn(-c2nonc2N)c1C)c1ccc(-c2ccccc2)cc1 | inactive
32 | O=C(CCn1nc(-c2ccccc2)ccc1=O)N1CCN(c2ccccn2)CC1 | inactive
33 | CC(c1ccncn1)N(C)Cc1nc(-c2ccc(C(F)(F)F)cc2)no1 (stereo not given) | inactive
34 | Cc1nc(N2CCN(C)CC2)c2c3c(sc2n1)CCCC3 | 126 µM (active)
35 | CCOc1cc(C(c2c(C)[nH][nH]c2=O)c2c(C)[nH][nH]c2=O)cc(Br)c1OC | inactive
36 | CCCC(=O)NC(c1ccccc1Cl)c1ccc2cccnc2c1O (stereo not given) | inactive
37 | O=C(NCC1CCCO1)c1ccc(OC2CCN(C(=O)C3CC3)CC2)cc1 (stereo not given) | inactive
38 | CC(=O)O[C@H]1CSC[C@H]1NC(=O)c1ccccc1 | inactive
39 | COc1ccccc1CC(=O)Nc1ccc(-c2noc(COc3ccc(Br)cc3)n2)cc1 | 71 µM (active)
40 | COc1cc(SC)ccc1C(=O)Nc1cccc(C2OCCCO2)c1 | inactive
